This is an account of results in PubChem BioAssay (NCATS).

Records with an inconclusive call do not appear. Where a call stands in place of a potency, no number is given. Unmarked numbers belong to inactive results. Calls of active or inactive are those of the source. Calls come from the whole dose curve; as a rule, active = well fitted inhibition curve with a large enough effect; inconclusive = small, poorly fitted or top-dose-only effect; inactive = no such curve, though single readings can be large or run the other way. Where a SMILES comes first, the peptide text is derived from it. [ ]: non-standard residue; d: D form. Ala(indol-2-yl) = N[C@@H](Cc1cc2ccccc2[nH]1)C(=O)O; Aib = CC(C)(N)C(=O)O

The first assay has as its system Zika virus NS2B-NS3 protease (unlinked complex). In words: Primary screen GU Rhodamine qHTS for Zika virus inhibitors: Unlinked NS2B-NS3 protease assay (AID 1347159). Note: nearly all actives have a fitted effect of over 60% in size. To be noted: Recombinant ZIKV NS2B-NS3 protease, Rhodamine110 substrate fluorescence; series mostly up to 107 µM. Summed up:
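Percent inhibition came from the 15-min rise in Rhodamine110 fluorescence (1.5 microM substrate, ~15% conversion), normalized to no-inhibitor and no-enzyme wells and Hill-fitted. Unlinked protease, 25 nM, pH 8.0 Tris buffer; compounds up to 114 microM, 15-min preincubation.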
In general terms: In qHTS, concentration-response curves come from the screen itself.
On to `C[C@H]1O[C@@H](O[C@H]2CC[C@]3(C=O)C4CC[C@]5(C)[C@@H](C6=CC(=O)OC6)CC[C@]5(O)[C@@H]4CC[C@]3(O)C2)C[C@@H](O)[C@@H]1O` (stereo partly specified), for which the Potency result was “inactive”.
For the compound `COC1CC(O[C@H]2CC[C@]3(C=O)C4CC[C@]5(C)[C@@H](C6=CC(=O)OC6)CC[C@]5(O)[C@@H]4CC[C@@H]3C2)OC(C)C1O[C@@H]1O[C@H](CO)[C@@H](O[C@@H]2O[C@H](CO)[C@@H](O)[C@H](O)[C@H]2O)[C@H](O)[C@H]1O` (stereo partly specified), the Potency entry is “inactive”.
Take `CC1=C[C@H]2O[C@@H]3[C@H](O)[C@@H](O)[C@](C)([C@@]2(CO)C[C@@H]1O)[C@]31CO1`: the Potency result is “inactive”.
As to `C[C@H]1O[C@@H](n2cnc3c(N)ncnc32)C[C@@H]1O`, the Potency result was “inactive”.
`OCc1nnc2n1-c1ccc(Cl)cc1C(c1ccccc1Cl)=NC2`: the Potency result was “inactive”.
Take `CO[C@@H]1C[C@H](O[C@H]2CC[C@@]3(C)C(CCC4C3CC[C@]3(C)[C@@H](C5=CC(=O)OC5)[C@@H](OC(C)=O)CC43O)C2)O[C@H](C)[C@@H]1O[C@H]1O[C@H](CO[C@@H]2O[C@H](CO)[C@@H](O)[C@H](O)[C@H]2O)[C@@H](O)[C@H](O)[C@H]1O` (stereo partly specified): the Potency entry was “inactive”.
With `CC[C@@]1(O)C(=O)OCc2c1cc1n(c2=O)Cc2cc3c(OC)cccc3nc2-1`, the Potency result was “inactive”.
Turning to `CC(=O)O[C@H]1CC[C@@]2(CI)C(=CC[C@@H]3[C@@H]2CC[C@]2(C)C(=O)CC[C@@H]32)C1`, the Potency result is “inactive”.
For the compound `CN(C)c1cc2c(cc1Sc1nc3c(N)nccc3n1CCNCC(C)(C)C)OCO2`, the Potency entry is “inactive”.
In the case of `C[C@H]1C/C=C/[C@H]2[C@@H]3O[C@]3(C)[C@@H](C)[C@H]3[C@H](Cc4ccccc4)NC(=O)[C@]32OC(=O)O/C=C/[C@@](C)(O)C1=O`, the Potency entry was “inactive”.
`CC(C)(C)[C@]1(O)C[C@@H]2OC(=O)C[C@@]23C(=O)O[C@@H]2OC(=O)[C@@H](O)[C@]213`: the Potency result is “inactive”.
Take `N#CC(O[C@@H]1O[C@H](CO)[C@@H](O)[C@H](O)[C@H]1O)c1ccccc1` (stereo partly specified): the Potency entry is “inactive”.
For `COC1CC(O[C@H]2CC[C@]3(C)C4CC[C@]5(C)[C@@H](C6=CC(=O)OC6)[C@@H](OC(C)=O)C[C@]5(O)C4CC[C@@H]3C2)OC(C)C1O` (stereo partly specified), the Potency entry is “inactive”.
Same read-out and setting: as for `CC(=O)OC[C@]12C[C@H](O)C(C)=C[C@H]1O[C@@H]1[C@H](O)[C@@H](OC(C)=O)[C@@]2(C)[C@]12CO2`, the entry is “inactive”; as for `N#Cc1cn([C@@H]2O[C@H](CO)[C@H](O)[C@@H]2O)c2ncnc(N)c12`, “inactive”.

A further assay concerns Zika virus NS2B-NS3 protease (linked construct). In words: Primary screen NINDS Rhodamine qHTS for Zika virus inhibitors (AID 1347160). Note: nearly all actives have a fitted effect of over 55% in size. To be noted: purified NS2B-NS3 protease, Rhodamine110 substrate fluorescence; series mostly up to 57.1 µM. Summed up: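 Rhodamine110-peptide cleavage (1.5 µM substrate) by 25 nM linked NS2B-NS3 enzyme at pH 8.0 (Tris, Tween 20), after 15 min RT preincubation with compounds; 15-min fluorescence change normalized to controls and Hill-fitted.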
On to `CC(C)(NC(=O)[C@@H](N)Cc1ccc(O)cc1)C(=O)N[C@@H](Cc1cc2ccccc2[nH]1)C(=O)N[C@@H](Cc1ccccc1)C(=O)O` (H-Y[Aib][Ala(indol-2-yl)]F-OH), for which the activity change, negative = inhibition is -10.9% [at 10.7 µM].
For `COc1ccc2c3c([nH]c2c1)C(C=C(C)C)N1C(=O)C2CCCN2C(=O)C1C3` (stereo unspecified), the Potency entry was “inactive”.
On to `C[C@@H]1C[C@@H](O)[C@]2(O)O[C@@H]3C[C@@]4(C=O)C(CC[C@@H]5C4CC[C@]4(C)[C@@](O)(C6=CC(=O)OC6)CC[C@]54O)C[C@H]3OC2O1` (stereo partly specified), for which the Potency entry is “inactive”.
Turning to `CC[C@H](C)[C@H](NC(=O)[C@H]1CCCCN1C)C(=O)N(COC(=O)CC(C)C)[C@H](C[C@@H](OC(C)=O)c1nc(C(=O)N[C@@H](Cc2ccc(O)cc2)C[C@H](C)C(=O)O)cs1)C(C)C`, the outcome was “inactive [at 1.3 µM]”.
As to `CC(=O)OC[C@]12C[C@H](OC(=O)CC(C)C)C(C)=C[C@H]1O[C@@H]1[C@H](O)C[C@@]2(C)[C@]12CO2`, the Potency entry was “inactive”.
For `CO[C@H]1[C@H](O)[C@H](O[C@H]2CC[C@]3(C=O)C4CC[C@]5(C)[C@H](C6=CC(=O)OC6)CC[C@]5(O)C4CC[C@@H]3C2)O[C@@H](C)[C@@H]1O` (stereo partly specified), the Potency result is “inactive”.
On the same count and under the same terms, under `C[C@H]1O[C@@H](O[C@H]2CC[C@]3(C=O)C4CC[C@]5(C)[C@@H](C6=CC(=O)OC6)CC[C@]5(O)[C@@H]4CC[C@]3(O)C2)C[C@@H](O)[C@@H]1O` (stereo partly specified) stands “inactive”; under `COC1CC(O[C@H]2CC[C@]3(C=O)C4CC[C@]5(C)[C@@H](C6=CC(=O)OC6)CC[C@]5(O)[C@@H]4CC[C@@H]3C2)OC(C)C1O[C@@H]1O[C@H](CO)[C@@H](O[C@@H]2O[C@H](CO)[C@@H](O)[C@H](O)[C@H]2O)[C@H](O)[C@H]1O` (stereo partly specified), “inactive”.
`C[C@]12CC[C@H](O)C[C@H]1CC[C@@H]1[C@@H]2[C@H](O)C[C@]2(C)[C@@H](c3ccc(=O)oc3)CC[C@]12O`: the Potency entry is “inactive”.
Still for that read-out and setting: under `C[C@H]1O[C@@H](n2cnc3c(N)ncnc32)C[C@@H]1O` stands “inactive”; under `CC[C@H]1C2CC3[C@@H]4N(C)c5ccccc5[C@]45C[C@@H]([C@H]2[C@H]5O)N3[C@@H]1O`, “inactive”.
As for `CO[C@@H]1C[C@H](O[C@H]2CC[C@@]3(C)C(CCC4C3CC[C@]3(C)[C@@H](C5=CC(=O)OC5)[C@@H](OC(C)=O)CC43O)C2)O[C@H](C)[C@@H]1O[C@H]1O[C@H](CO[C@@H]2O[C@H](CO)[C@@H](O)[C@H](O)[C@H]2O)[C@@H](O)[C@H](O)[C@H]1O` (stereo partly specified), the Potency result was “inactive”.
On the same count and under the same terms, as for `CC[C@@]1(O)C(=O)OCc2c1cc1n(c2=O)Cc2cc3c(OC)cccc3nc2-1`, the entry is “inactive”; as for `CC1=CC2OC3[C@H](O)C[C@@](C)([C@]34CO4)[C@@]2(CO)[C@H](O)C1=O` (stereo partly specified), “inactive”; as for `CC(=O)O[C@H]1CC[C@@]2(CI)C(=CC[C@@H]3[C@@H]2CC[C@]2(C)C(=O)CC[C@@H]32)C1`, “inactive”.
For the compound `C=C1[C@@H](C)[C@H]2[C@H](Cc3ccccc3)NC(=O)[C@]23OC(=O)/C=C/C(=O)CCC[C@@H](C)C/C=C/[C@H]3[C@@H]1O`, the Potency result was “inactive”.
On the same count and under the same terms, as for `C[C@H](CCC(=O)O)C[C@H](C)C[C@H](C)C(=O)/C=C(\O)[C@H](C)C[C@H](C)C/C=C/[C@@H](C)[C@@H](O)[C@@H](C)[C@@H](O)C[C@@H]1CC[C@@](C)([C@H]2CC[C@@](C)([C@@H](C)O)O2)O1`, the entry is “inactive”; as for `C[C@H]1C/C=C/[C@H]2[C@@H]3O[C@]3(C)[C@@H](C)[C@H]3[C@H](Cc4ccccc4)NC(=O)[C@]32OC(=O)O/C=C/[C@@](C)(O)C1=O`, “inactive”.
The same measure, in the same setting: as for `CC(C)(C)[C@]1(O)C[C@@H]2OC(=O)C[C@@]23C(=O)O[C@@H]2OC(=O)[C@@H](O)[C@]213`, the entry is “inactive”; as for `N#CC(O[C@@H]1O[C@H](CO)[C@@H](O)[C@H](O)[C@H]1O)c1ccccc1` (stereo partly specified), “inactive”; as for `COC1CC(O[C@H]2CC[C@]3(C)C4CC[C@]5(C)[C@@H](C6=CC(=O)OC6)[C@@H](OC(C)=O)C[C@]5(O)C4CC[C@@H]3C2)OC(C)C1O` (stereo partly specified), “inactive”.
In the case of `CC(=O)O[C@H]1CN2CCC1CC2`, the Potency result was “inactive”.
In the case of `CC(=O)OC[C@]12C[C@H](O)C(C)=C[C@H]1O[C@@H]1[C@H](O)[C@@H](OC(C)=O)[C@@]2(C)[C@]12CO2`, the Potency entry was “inactive”.
As to `CC1=CC(=O)[C@@H](O)[C@]2(C)C3[C@@H](O)[C@@H]4OC(=O)[C@@H]([C@H]4C)[C@]3(C)C(=O)C[C@@H]12` (stereo partly specified), the Potency result was “inactive”.
Consider `CC[C@@H]1C[C@H]2CC[C@H](O2)[C@H](C)C(=O)O[C@@H](C)C[C@@H]2CC[C@@H](O2)[C@@H](C)C(=O)O[C@H](CC)C[C@H]2CC[C@H](O2)[C@H](C)C(=O)O[C@@H](C)C[C@@H]2CC[C@@H](O2)[C@@H](C)C(=O)O1`, for which the Potency entry was “inactive”.
On to `N#Cc1cn([C@@H]2O[C@H](CO)[C@H](O)[C@@H]2O)c2ncnc(N)c12`, for which the Potency result was “inactive”.
